SW480 rerep = inducers of DNA re-replication in SW480 colon cancer cells; SW480 DNA re-replication, Hoechst DNA content imaging, 48 h; AID 624297; 1.8% of 340,000 active; Potency, µM (top dose mostly 46.1 µM), actives largely listed as activators; note: nearly all actives have a fitted effect of over 55% in size
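Quantitative HTS format with DMSO vehicle controls; 48 hr drug incubation at 37 C, then 40 min Hoechst staining and scanning imager measurement at 405 nm excitation.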
Gal4-VP16 FLuc = inhibits Gal4-VP16 luciferase reporter, ROR gamma counter-screen. 3.5% of 310,000 active. Drosophila S2 Gal4-VP16 UAS-luciferase, luminescence, 20 h. AID 2546. Potency, µM (titrated, usually from 53.6 µM), most hits filed as inhibitors;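 note: Gal4-VP16 expression switched on by copper sulfate through the metallothionein promoter; nearly all actives have a fitted effect of over 50% in size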
Chronic BCR inh = inhibitors of chronic active B-cell receptor signaling; ABC-DLBCL IkBa-CBG/CBR reporter, luminescence ratio, 4 h; Potency, µM (top dose mostly 46.1 µM), hits mostly inhibitors; 0.05% of 340,000 active; AID 493014; active = well fitted inhibition curve with a large enough effect in the signal ratio, with a control signal flat, not every such curve was filed as active; inconclusive = small, poorly fitted or top-dose-only effect, or effect the other way, or a change in a side signal; the % refers to the signal ratio
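Compounds up to 46 uM were incubated four hours with TMD8 cells whose green CBG68 luciferase is fused to IkappaBalpha; red CBR luminescence normalised the signal, and concentration-effect curves were fitted to fusion, red and ratio data.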
RORg inh = blocks mouse ROR gamma transcriptional activity; P51450; Drosophila S2 Gal4-RORgamma UAS-luciferase reporter, 20 h; Potency, µM (series often up to 53.6 µM), hits mostly inhibitors; 5.4% of 310,000 active; AID 2551; note: nearly all actives have a fitted effect of over 60% in size
Target sequence (P51450 whole entry, looked up, the tested form may be a part): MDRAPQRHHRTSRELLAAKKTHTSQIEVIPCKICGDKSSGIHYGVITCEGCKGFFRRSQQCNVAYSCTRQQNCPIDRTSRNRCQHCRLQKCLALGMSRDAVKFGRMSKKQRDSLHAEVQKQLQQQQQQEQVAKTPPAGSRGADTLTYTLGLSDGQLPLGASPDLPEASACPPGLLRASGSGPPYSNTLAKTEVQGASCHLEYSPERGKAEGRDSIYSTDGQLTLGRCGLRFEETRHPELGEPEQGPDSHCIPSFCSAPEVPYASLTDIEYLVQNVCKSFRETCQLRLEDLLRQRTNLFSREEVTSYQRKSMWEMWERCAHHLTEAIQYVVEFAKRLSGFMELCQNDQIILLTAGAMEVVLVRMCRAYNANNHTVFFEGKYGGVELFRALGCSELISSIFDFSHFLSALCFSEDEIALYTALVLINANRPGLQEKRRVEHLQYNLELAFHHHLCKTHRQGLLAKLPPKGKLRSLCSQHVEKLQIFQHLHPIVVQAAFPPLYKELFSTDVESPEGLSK
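A Gal4/UAS one-hybrid system in insect cells: metallothionein-promoter Gal4–ROR gamma fusion plus Photinus luciferase reporter. Copper sulfate 700 uM final, 20 hr ambient incubation, luminescent detection after 10 min with reagent.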
Giardia kill = Giardia lamblia killing. Giardia lamblia trophozoite viability. activity change, % at 7.66 µM, hits read low. 0.15% of 340,000 active. AID 540267; in the data active = activity change below about -80%; inconclusive = between about -30% and that limit;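 note: parasites exposed to compound for two days anaerobically before the ATP read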
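Compounds were tested on trophozoites seeded at 100 cells/well and held 48 hrs at 37 deg C anaerobically. An ATP-based luminescent kit measured the remaining live cells.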
MCF10A rerep = induces DNA re-replication in MCF 10a normal breast cells; MCF 10A DNA re-replication, Hoechst nuclear intensity, 48 h; Potency, µM (doses to about 46.1 µM), most hits filed as activators; 2.9% of 350,000 active; AID 624296; note: nearly all actives have a fitted effect of over 50% in size
A number is an active result; . = inactive; ? = inconclusive; / = no result shown; [ ] = another dose, or the depositor's remark. Sampled rows, rich in hits. Any-hit rate of the full collection: about 8.3%. Unless noted, calls come from the whole dose curve; as a rule, active = well fitted curve in the direction sought with a large enough effect; inconclusive = small, poorly fitted or top-dose-only effect, or another doubt; inactive = no such curve, though single readings can be large; an effect the other way counts as inactive or inconclusive.

SMILES	SW480 rerep	Gal4-VP16 FLuc	Chronic BCR inh	RORg inh	Giardia kill	MCF10A rerep
CCCN1CNc2c(c(=O)[nH]c(=S)n2CCc2c(OC)cccc2OC)C1	/	/	/	/	.	/
CCOC(=O)c1c(NC(=O)CN2C(=O)NC3(CCC(C)CC3)C2=O)sc(C(=O)N(C)C)c1C (centres undefined)	.	/	.	/	.	.
CC1CN(S(=O)(=O)c2cccc(C(=O)OCc3cc(=O)oc4cc(O)ccc34)c2)CC(C)O1 (centres undefined)	.	.	?	.	.	.
O=C(NC1=NCCS1)c1cc(-c2cccc(Br)c2)nc2ccccc12	.	?	.	7.08µM	.	?
O=C1CSc2ccc(S(=O)(=O)N3CCN(c4ccccc4)CC3)cc2N1	.	.	?	.	.	.
COCCSc1nc2c(c(=O)[nH]c(=O)n2C)n1CCCc1ccccc1	.	.	.	.	.	1.5µM
O=C(NCCc1cnn(-c2ccccc2)c1)c1cc(COc2c(F)cccc2F)on1	.	.	.	.	.	.
CCc1ccc(CNC(=O)c2cc3c(C)nc4ccccc4c3o2)cc1	.	18µM	?	.	.	?
CCCC(=O)Nc1ccc2c(c1)nc(CN1CCN(C(=O)OCC)CC1)n2CC	9.2µM	.	?	.	.	7.31µM
O=C1CC2CC1C(C(=O)O)C2C(=O)O (centres undefined)	.	/	/	/	.	.
Cc1ccc(C(=O)NC(=S)Nc2cc(-c3nc4ccccc4s3)ccc2C)cc1	.	.	.	.	.	?
Cc1cc(C(=O)COc2ccccc2[N+](=O)[O-])c(C)n1C1CC1	.	.	?	.	.	.
O=C(NC(=S)NNC(=O)c1ccccc1F)c1cccnc1	?	?	?	11.2µM	.	.
Clc1ccc(SCc2cc(N3CCOCC3)nc(-c3ccccn3)n2)cc1	8.2µM	4.5µM	.	0.56µM	.	?
COc1ccc(Br)cc1/C(C)=N/NC1=NCCN1	.	12.6µM	.	?	.	?
CSc1nc(-c2ccccc2)nc(N2CCOCC2)c1C(C)=O	.	.	.	.	?	.
O=C(COC(=O)c1ccc(Br)o1)Nc1ncc([N+](=O)[O-])s1	.	/	?	/	?	.
O=S(=O)(NCC(c1cccnc1)N1CCN(Cc2ccccc2)CC1)c1cc(F)ccc1F (centres undefined)	.	.	.	.	.	.
O=C(C[n+]1ccccc1)c1ccc(NC(=O)c2ccccc2)cc1	.	.	?	.	.	.
COc1ccccc1CN(Cc1nc2ccccc2c(=O)[nH]1)C(=O)Nc1cccc(C)c1	.	.	?	7.1µM	.	.
COc1cccc(CN(C)C(=O)/C=C/c2ccc(S(=O)(=O)N3CCCCCC3)cc2)c1	.	.	.	.	.	.
COC(=O)Cc1cn(-c2ncc(C(F)(F)F)cc2Cl)c2ccccc12	.	.	?	.	.	.
CN(c1ccccc1)S(=O)(=O)c1ccc(C(=O)N2CCN(c3ccccc3F)CC2)cc1	.	/	.	/	.	.
CCOc1ccccc1NC(=O)CCCNC(=O)Cn1cnc2sc(C)c(C)c2c1=O	.	.	.	.	.	.
CC1=NN(c2ccccc2)C(=O)/C1=C/C=C/c1ccccc1	7.3µM	18µM	?	?	.	9.2µM
SMILES	SW480 rerep	Gal4-VP16 FLuc	Chronic BCR inh	RORg inh	Giardia kill	MCF10A rerep
CC1CCCN(CCCNS(=O)(=O)c2ccc3c(c2)CCN3C(=O)C2CC2)C1 (centres undefined)	.	.	.	.	.	?
O=C(NCc1ccco1)c1cnn2c(C(F)(F)F)cc(-c3ccccc3)nc12	.	11.2µM	.	15.8µM	.	.
COc1cc2c(cc1OC)C(=S)NC(C)(C)C2	?	?	?	20µM	.	.
N/C(=N\OC(=O)c1ccc([N+](=O)[O-])cc1)c1cccnc1	.	?	?	?	.	.
COc1ccc(S(=O)(=O)N(C)C)cc1NS(=O)(=O)c1ccc(F)c(F)c1F	.	13µM	.	4.5µM	.	.
c1ccc2c(N3CCCCC3)nc(N3CCCCC3)nc2c1	.	.	.	?	.	.
COc1cccc(NC(=S)N2CCN(C/C=C/c3ccccc3)CC2)c1	.	?	.	10µM	.	.
